# The list is not random: actives were taken first. Their share in the collection is about 7.5%.
# FLuc modulator = counter-screen for miR-21 project: firefly luciferase inhibitors or activators; P08659; purified FLuc, Km substrates, luminescence inhibition; Potency, µM (highest dose often 57.5 µM), for inactives: at the highest dose activity change, negative = inhibition, usual class: inhibitors; actives 6.9% (n = 360,000);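 also: plate controls were vehicle for no effect and reference inhibitor for full effect; nearly all actives have a fitted effect of over 55% in size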
# Target sequence (P08659 whole entry, looked up): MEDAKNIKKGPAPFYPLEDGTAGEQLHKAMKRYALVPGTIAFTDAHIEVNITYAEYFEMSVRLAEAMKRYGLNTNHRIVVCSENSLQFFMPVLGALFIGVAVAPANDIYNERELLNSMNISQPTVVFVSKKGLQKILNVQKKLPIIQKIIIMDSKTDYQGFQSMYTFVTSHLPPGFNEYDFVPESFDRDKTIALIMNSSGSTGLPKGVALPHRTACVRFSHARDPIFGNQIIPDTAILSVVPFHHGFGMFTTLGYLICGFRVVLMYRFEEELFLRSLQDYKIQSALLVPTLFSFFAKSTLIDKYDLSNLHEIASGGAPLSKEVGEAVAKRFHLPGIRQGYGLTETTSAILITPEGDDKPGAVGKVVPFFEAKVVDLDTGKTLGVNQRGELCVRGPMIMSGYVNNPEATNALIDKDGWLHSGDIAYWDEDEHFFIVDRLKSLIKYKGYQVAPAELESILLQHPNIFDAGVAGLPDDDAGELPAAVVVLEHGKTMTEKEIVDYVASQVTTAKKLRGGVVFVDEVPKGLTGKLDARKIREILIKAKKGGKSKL
#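 Biochemical qHTS of compounds, final roughly 60 µM downward over six points, against 10 nM purified firefly luciferase using Km concentrations of substrates (10 uM D-luciferin, 10 uM ATP) in Tris acetate pH 7.5 buffer; luminescence output.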
# ELG1 genotox = induces genotoxicity in HEK293T cells with luciferase-tagged ELG1 | HEK293T ELG1-luciferase reporter, luminescence, 16 h | Potency, µM (series often up to 46 µM), inactives show at the highest dose activity change, positive = activation, actives largely listed as activators | actives 1.3% (n = 330,000) | AID 504466; also: % of control where 0% means no effect; nearly all actives have a fitted effect of over 60% in size
#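 Genotoxic stress is detected as increased luminescence from luciferase-tagged ELG1 in HEK293T cells, measured with ONE-Glo after a 16 hr treatment at 37 °C.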
# Rab9 prom act = Rab9 promoter activation | Huh7 Rab9 promoter-luciferase reporter, luminescence, 24 h | Potency, µM (highest dose often 9.22 µM), for inactives: at the highest dose activation, negative = inhibition, hits mostly activators | actives 2.8% (n = 320,000) | AID 485297; also: % of control where 0% means no effect; nearly all actives have a fitted effect of over 60% in size
#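 Stable Rab9-luc Huh7, 1500 cells/well, 2 h settle; cmpd in DMSO, 24 h, 37 °C/5% CO2; luciferase reagent 10 min RT; luminescence.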
# SMN2 splice enh = enhancers of SMN2 splice variant expression | HEK293 SMN2-luciferase splicing reporter, luminescence, 30-36 h | Potency, µM (doses to about 46.1 µM), inactives show top-dose activity change, positive = activation, most hits filed as activators | actives 2.8% (n = 210,000) | AID 1458; also: % of control where 0% means no effect; nearly all actives have a fitted effect of over 55% in size
#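 qHTS luciferase splicing reporter: luminescence rises when SMN2 exon 7 is included in transfected HEK293 cells. Compound exposure lasted 30-36 h at 37C, with 4.5 mM final sodium butyrate as control, followed by a ONE-Glo read.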
# NPC1 promoter act = activators of NPC1 promoter. actives 2.4% (n = 320,000). Huh7 NPC1 promoter luciferase reporter, 24 h. Potency, µM (doses to about 9.22 µM), inactives show at the top dose activation, usual class: activators; also: % of control where 0% means no effect; nearly all actives have a fitted effect of over 60% in size
#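 Huh7 cells stably carrying NPC1 promoter–luciferase, plated in Opti-MEM with 10% FBS for 2 h, were exposed to compound in DMSO for 24 h at 37 °C; luciferase reagent was added for 10 min and luminescence read.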
# Luc counter = counter-screen: inhibitors of Kinase-Glo firefly luciferase | Kinase-Glo luciferase, ATP luminescence, 8 min | Potency, µM (doses to about 38.3 µM), without a hit: at the highest dose activity change, negative = inhibition, actives largely listed as inhibitors | actives 0.28% (n = 200,000); also: % is scaled to controls: 0 for no effect and ±100 for the full control effect; nearly all actives have a fitted effect of over 60% in size
#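 Luminescence was the read-out, taken after 8-minute incubation at ambient temperature. Luciferase turned over luciferin with 10 uM ATP in imidazole pH 7.2 buffer containing KCl, MgCl2, Tween 20 and BSA.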
# Active calls of the source: *; ? = inconclusive; nt = not tested or not shown; [ ] = dose if it differs, or a comment. Calls follow the shape of the dose curve; as a rule, active = well fitted curve in the direction sought with a large enough effect; inconclusive = small, poorly fitted or top-dose-only effect, or another doubt; inactive = no such curve, though single readings can be large; an effect the other way counts as inactive or inconclusive. Potency is read from the fitted curve at half-maximal effect.
SMILES,FLuc modulator,ELG1 genotox,Rab9 prom act,SMN2 splice enh,NPC1 promoter act,Luc counter
CCCN(CCC)CCCNC(=O)Cn1ncc2c3ccccc3n(Cc3ccccc3F)c2c1=O,3.7%,nt,nt,6.8%,nt,nt
CCCCN1C(=O)/C(=C2\SC(N3CCCCC3)=NC2=O)c2ccccc21,2.13µM*,?,1.78µM*,?,1.41µM*,-12.4%
COc1cccc(CNC(=O)c2nnc(Cc3ccc(Cl)cc3)o2)c1,2.9%,nt,nt,1.9%,nt,nt
Cc1ccc([N+](=O)[O-])cc1S(=O)(=O)N1CCn2cccc2C1c1ccccc1F (stereo unspecified),-7.5%,nt,nt,nt,nt,nt
COc1ccc(OC)c(-c2csc(NC(=O)Cc3ccccc3OC)n2)c1,9.53µM*,5.7%,-0.3%,nt,0.0%,nt
CCOc1ccc(C(=O)Nc2ccc(NC(=O)c3ccccc3)cc2)cc1Br,1.8%,10.1%,-3.6%,-5.9%,-1.4%,nt
COc1ccc(-c2c(C)c3ccc(O)c(CN4CCCC(C)C4)c3oc2=O)cc1OC (stereo unspecified),-5.4%,nt,nt,nt,nt,nt
COCCNC(=O)/C(C#N)=C/c1ccc(C(=O)O)cc1,3.5%,-1.8%,0.4%,-1.7%,-2.6%,1.3%
CCOc1ccc(CCNC(=O)Cn2nnc(-c3ccc(OC)c(OC)c3)n2)cc1OCC,-7.2%,nt,nt,-2.8%,nt,nt
CC(=O)OCC(=O)[C@]1(O)C(C)CC2C3CCC4=CC(=O)C=C[C@@]4(C)[C@]3(F)C(O)C[C@@]21C (stereo partly specified),nt,nt,nt,13.2%,nt,-1.7%
COC(=O)c1sc(NC(=S)NC(=O)c2cccc(C)c2)nc1C,?,?,?,22.2%,21.3%,-3.1%
O=C(O)COc1ccc(-c2nccc(-c3ccccn3)n2)cc1,3.38µM*,-3.1%,-2.2%,-17.8%,-0.4%,-18.7%
c1ccc(-c2nnn(C34CC5CC(CC(C5)C3)C4)n2)cc1,16.9µM*,?,18.2%,?,6.7%,-4.9%
CCCCOC(=O)Nc1ccc(N2CCOCC2)cc1,15.1µM*,?,3.16µM*,11.2µM*,?,-1.0%
COc1ccc(-c2nc3ccccc3[nH]2)cc1,0.675µM*,0.517µM*,0.631µM*,2.51µM*,0.501µM*,8.91µM*
Cc1ccccc1NC(=O)CSc1nc2c(c(=O)n(C)c(=O)n2C)n1Cc1ccccc1F,-0.6%,nt,nt,-1.3%,nt,nt
CC(=O)N1CCc2c(sc3nc(SCC(C)C)n(-c4ccc(C)c(Cl)c4)c(=O)c23)C1,-2.5%,nt,nt,-11.3%,nt,nt
COc1ccc2oc(=Nc3cccc(F)c3)c(C(N)=O)cc2c1,-0.5%,2.3%,2.0%,-4.6%,-10.0%,0.8%
Cc1cccn2cc(CSc3ccccc3N)nc12,6.01µM*,6.51µM*,2.51µM*,?,2.24µM*,-4.6%
Cc1c(C(=O)Nc2cccc(C(F)(F)F)c2)oc2ccc(S(=O)(=O)N3CCOCC3)cc12,1.0%,-10.8%,-15.4%,-27.3%,-12.4%,0.8%
COc1cc(SC)ccc1C(=O)NC(C)C,-3.6%,4.0%,-4.5%,-1.5%,-3.3%,-0.6%
c1ccc(-c2n[nH]c(-c3ccccc3)c2-c2nc3ccccc3[nH]2)cc1,-1.9%,-4.0%,-5.7%,-17.1%,-7.1%,-0.7%
CN1CCN(C(=O)c2cc(-c3ccccc3)on2)CC1,?,16.7%,?,?,?,-1.5%
CC(C)OCCCNC1=C(Cl)C(=O)c2ccccc2C1=O,13.5µM*,4.1%,12.6%,nt,13.7%,nt
COc1ccc(N2CC(NC(=O)C3CC3)CC2=O)cc1OC (stereo unspecified),0.2%,nt,nt,nt,nt,nt
SMILES,FLuc modulator,ELG1 genotox,Rab9 prom act,SMN2 splice enh,NPC1 promoter act,Luc counter
CCOC(=O)N1CCc2c(sc(NCc3ccc(OCC)cc3)c2C(=O)Nc2ccc(OC)cc2OC)C1,15.1µM*,nt,nt,nt,nt,nt
O=C(Nc1ccccc1O)c1ccc(NC(=O)C2CC2)cc1,12µM*,20.6µM*,2.82µM*,nt,3.55µM*,nt
Cc1nn(-c2ccc(N3CCCC3)nn2)c(C)c1CCC(=O)NCc1ccc(F)cc1,4.8%,nt,nt,nt,nt,nt
C/C=C\C=C/C(=O)Nc1cccc(C2=NOC3(C2)C[C@@H](C(N)=O)N(C(=O)/C=C/C=C\C)C3)c1 (stereo partly specified),19µM*,6.1%,5.0%,nt,8.2%,nt
O=C(Nc1nc2c(Cl)cccc2s1)c1ccc([N+](=O)[O-])o1,?,-12.1%,9.3%,nt,-1.9%,nt
Cc1ccccc1/C=N/Nc1nc2ccccc2c(=O)n1O,15.1µM*,17.0%,7.3%,nt,12.6%,nt
COc1cc(SC)ccc1C(=O)Nc1cccc(C)n1,3.38µM*,?,2µM*,11.2µM*,?,-4.2%
CN(C)/C=C(\C#N)C(=O)N/N=C/c1ccccc1,?,13.8%,2.24µM*,?,22.3%,-1.9%
COc1ccc(-c2cn3cc(Br)cnc3n2)cc1,?,20.6µM*,?,10µM*,8.6%,-7.9%
Cc1ccc(-n2c(SCC(=O)N3CCC(C)CC3)nc3c([nH]c4ccccc43)c2=O)cc1,5.6%,nt,nt,nt,nt,nt
Clc1ccc2nc(-c3ccc4c(c3)OCO4)cn2c1,0.12µM*,?,0.126µM*,nt,0.316µM*,?
COc1ccc(S(=O)(=O)Nc2cccc(-c3ccc(N4CCCCCC4)nn3)c2)cc1F,5.36µM*,nt,nt,nt,nt,nt
O=C(NC1CCCCC1)c1ccc2c(c1)N(Cc1cccc(Cl)c1)C(=O)c1ccccc1S2(=O)=O,-2.1%,nt,nt,nt,nt,nt
O=C(/C=C/c1ccc(-c2ccc(F)cc2)o1)N1CCCC1,13.5µM*,?,3.16µM*,nt,2.82µM*,nt
CCOC(=O)c1ccccc1NC(=O)Cn1c(=O)n(CCC(=O)N2CCc3ccccc3C2)c(=O)c2ccccc21,3.3%,nt,nt,-4.5%,nt,nt
CCC(CC)c1nnc(NC(=O)c2ccc3ccccc3n2)s1,5.36µM*,?,?,12.6µM*,?,-3.0%
O=C1c2sc3nc4n(c(=O)c3c2CCC1Br)CCCCC4 (stereo unspecified),19µM*,?,?,-4.3%,29.1%,-5.6%
Cc1ccc(NC(=O)c2ccc(-c3cccc(Cl)c3C)o2)cc1,7.57µM*,nt,nt,-19.3%,nt,nt
CCOc1ccc(-c2nnc(SCC(=O)NCc3ccccc3Cl)o2)cc1,16.9µM*,nt,nt,nt,nt,nt
Cc1ccccc1CNC(=O)CCC(=O)N1CC2CCCN2c2ccccc21 (stereo unspecified),-7.8%,nt,nt,nt,nt,nt
Cc1ccc2c(c1)COc1c3ccc(C(=O)N[C@@H](CO)C(C)C)cc3nn1-2,6.75µM*,?,3.55µM*,nt,1.78µM*,nt
CCOC(=O)c1c(NC(C)=O)c2c3c(sc2n1Cc1nc(-c2cccc(C)c2)oc1C)CCCC3,-2.8%,nt,nt,-6.3%,nt,nt
O=C(Nc1nnc(C(F)(F)F)s1)c1ccc(Br)s1,8.49µM*,11.4%,12.2%,?,?,-0.4%
